Most compounds without a hit are left out; they make up all but 9.9% or so of the library.
KB-3-1 cytotox = KB-3-1 parental cell cytotoxicity | hit rate 1.4% among 400,000 | Potency, µM (highest dose often 46.1 µM), actives largely listed as cytotoxic | AID 1347075 | KB-3-1 viability, CellTiter-Glo ATP luminescence, 72 h; further: nearly all actives have a fitted effect of over 60% in size
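Parental KB-3-1 viability, qHTS format: 72 h compound exposure, 37 °C; CellTiter-Glo; media-only wells and DMSO plates as controls; concentration-effect fits on corrected data.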
SW480 rerep = inducers of DNA re-replication in SW480 colon cancer cells. Potency, µM (doses to about 46.1 µM), hits mostly activators. SW480 DNA re-replication, Hoechst DNA content imaging, 48 h. hit rate 1.8% among 340,000; further: nearly all actives have a fitted effect of over 55% in size
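Quantitative HTS format with DMSO vehicle controls; 48 hr drug incubation at 37 C, then 40 min Hoechst staining and scanning imager measurement at 405 nm excitation.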
KB-V1 MDR tox = kills drug-selected multidrug resistant KB-V1 cells | KB-V1 MDR cells viability, CellTiter-Glo, 72 h | Potency, µM (highest dose often 46.1 µM), most hits filed as cytotoxic | AID 1347076 | hit rate 3.4% among 400,000; further: nearly all actives have a fitted effect of over 60% in size
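KB-V1 cells (P-gp-expressing MDR subline of KB-3-1) in phenol-red-free DMEM with 10% FBS were exposed to library compounds over a concentration series for 72 h at 37 degrees C. Viability read by CellTiter-Glo luminescence; concentration-effect curves fitted after normalization.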
IL-1B inflam inh = inhibitors of inflammasome signaling (IL-1 beta secretion); THP-1 LPS/ATP IL-1B secretion, AlphaLISA, 16 h; hits give low values; activity change, % at 57.5 µM; hit rate 4.7% among 360,000; in the data active means activity change below about -50%; inconclusive means mostly about -30% to -49%
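THP-1 cells pretreated 1 hr with compounds (up to 57.5 uM final), then stimulated with LPS (250 ng/mL final) plus ATP (1.25 mM final); secreted IL-1B measured by AlphaLISA after 16 hr, decreased signal indicating inhibition.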
MCF10A rereplic = DNA re-replication induction in MCF 10a cells | hit rate 2.9% among 350,000 | MCF 10A DNA re-replication, Hoechst nuclear intensity, 48 h | AID 624296 | Potency, µM (titrated, usually from 46.1 µM), usual class: activators; further: nearly all actives have a fitted effect of over 50% in size
Each line names hits and unclear results; the compound was inactive in the other large screens. Unless noted, the call rests on the fitted dose curve; in most records, active means well fitted curve in the direction sought with a large enough effect; inconclusive means small, poorly fitted or top-dose-only effect, or another doubt; inactive means no such curve, though single readings can be large; an effect the other way counts as inactive or inconclusive.

O=C(c1ccco1)N1CCN(C(=O)c2ccc(-c3cccc(C(F)(F)F)c3)o2)CC1	IL-1B inflam inh -70
COc1ccc(C(=O)OCC(=O)Nc2c(C)n(C)n(-c3ccccc3)c2=O)cc1OC	none
COc1ccc(Nc2nc(C)cc(C)n2)cc1Cl	none
CCCCn1c(N)c(N(CC(C)C)C(=O)CSCc2ccc(Cl)c(Cl)c2)c(=O)[nH]c1=O	IL-1B inflam inh -56.3, MCF10A rereplic inconclusive
COc1ccccc1-c1cc(NC(=O)COc2ccccc2Cl)n(-c2ccccc2)n1	none (no result: SW480 rerep, IL-1B inflam inh, MCF10A rereplic)
COc1ccc(OC)c(/C=C/C(=O)OCC(=O)NCc2ccccc2)c1	none
CCn1c(=O)n(CC)c2cc(N3CCCC3)c(NC(=O)c3cc(Cl)ccc3OC)cc21	KB-3-1 cytotox inconclusive, SW480 rerep inconclusive, IL-1B inflam inh -63.6, MCF10A rereplic inconclusive
CCOc1ccc(N(C(=O)c2ccc(OC)cc2)S(=O)(=O)c2ccc3c(c2)n(C)c(=O)n3C)cc1	KB-3-1 cytotox inconclusive (no result: SW480 rerep, IL-1B inflam inh, MCF10A rereplic)
COc1ccccc1C(=O)Nc1cccc(Oc2c(F)c(F)c(F)c(F)c2F)c1	none
CCN(CC(=O)Nc1c(F)cccc1F)C(=O)c1ccc(C)c(S(=O)(=O)N2CCCCC2)c1	none
O=C(NN=Cc1c(O)ccc2ccccc12)c1ccc2c(c1)OCO2	KB-3-1 cytotox inconclusive, SW480 rerep 21µM, KB-V1 MDR tox inconclusive, MCF10A rereplic 12µM
COc1ccc(N2CCN(CC(=O)N3CCC(C)CC3)CC2)cc1	KB-V1 MDR tox 18µM
O=[N+]([O-])c1ccc(CN2CCCCCC2)cc1	none
Nc1ccccc1SC(CC(=O)c1ccccc1)c1ccc([N+](=O)[O-])cc1 (stereo not given)	KB-3-1 cytotox 21µM, IL-1B inflam inh inconclusive (no result: SW480 rerep, MCF10A rereplic)
Cc1ccc2[nH]c(=O)c(CN(Cc3ccc4c(c3)OCO4)Cc3nnnn3C3CCCC3)cc2c1	SW480 rerep inconclusive, KB-V1 MDR tox 18µM, IL-1B inflam inh -56, MCF10A rereplic inconclusive
O=C(CCS(=O)(=O)c1ccccc1)Nc1nc(-c2cccs2)cs1	SW480 rerep inconclusive, KB-V1 MDR tox 23.1µM, IL-1B inflam inh -74.1, MCF10A rereplic inconclusive
COc1ccccc1CCNC(=O)CNC(=O)c1ccc2ccccc2c1	none
OC[C@@H]1CN(Cc2ccc(F)cc2)C[C@H](n2cnc3c(N4CCCC4)ncnc32)O1	KB-V1 MDR tox inconclusive, IL-1B inflam inh -91.4 (no result: SW480 rerep, MCF10A rereplic)
CCOC(=O)[C@@H]1[C@H]2COc3ccccc3[C@H]2N2C(=O)N(c3ccc(C(F)(F)F)cc3)C(=O)[C@]12C	KB-3-1 cytotox inconclusive
OCCN1CCN(c2ncnc3sc4c(c23)CCCC4)CC1	none
CCNC(=O)CCCN1C(=O)CCn2nc(-c3cccn3C)cc21	none (no result: SW480 rerep, IL-1B inflam inh, MCF10A rereplic)
CCCc1c(NC(=O)Nc2ccc(Cl)cc2Cl)cnn1-c1ccccc1	KB-3-1 cytotox inconclusive, SW480 rerep 14.6µM, KB-V1 MDR tox inconclusive, MCF10A rereplic inconclusive
C=CCN(Cc1ccc(Cl)s1)C(=O)c1cc(S(=O)(=O)N2CCOCC2)ccc1F	none
COc1ccc2ncc(S(=O)(=O)c3ccccc3)c(N3CCN(c4ccccc4)CC3)c2c1	none
CN(C)CCCN1c2ccc3ccccc3c2Sc2cccc(Cl)c21	KB-3-1 cytotox inconclusive, SW480 rerep inconclusive, KB-V1 MDR tox 14.6µM, IL-1B inflam inh -96.4, MCF10A rereplic inconclusive
CNS(=O)(=O)c1cc(-c2nnc(Nc3cc(C)ccc3C)c3ccccc23)ccc1C	none (no result: SW480 rerep, IL-1B inflam inh, MCF10A rereplic)
CCCN1C(=O)/C(=C/c2ccncc2)SC1=S	none
CSc1cccc(NC(=O)C2CCCN(S(=O)(=O)c3ccc(F)cc3)C2)c1 (stereo not given)	KB-V1 MDR tox inconclusive
CC(C)(C)c1ccc(C(=O)N2CCNCC2)cc1	none
COc1cc(-c2nnc(SCC(=O)c3cc(C)n(CC4CCCO4)c3C)o2)cc(OC)c1OC (stereo not given)	KB-V1 MDR tox 18.4µM
COc1ccc(C(=O)OCC2CC(c3ccccc3)=NO2)cc1OC (stereo not given)	none
COc1ccc(C(C)=O)cc1CSc1nnc(-c2ccncc2)n1C	none
CC[C@@H](C)[C@@H]1CN([C@@H](C)CN2CCC[C@H]2CN2C(N)=NC[C@@H]2Cc2ccccc2)C(=N)N1CCCC1CCCC1	IL-1B inflam inh -63.4
Cc1nn(-c2ccccc2)c(C)c1NC(=O)COc1ccc(Br)cc1Cl	KB-3-1 cytotox 14.6µM, KB-V1 MDR tox inconclusive, MCF10A rereplic inconclusive
O=C1NC[C@@H](CCCCN2C[C@H](Cc3ccc(O)cc3)N(Cc3ccccc3)C(=O)C2=O)N(Cc2ccccc2)C1=O	none (no result: SW480 rerep, MCF10A rereplic)
O=C(Nc1ccncc1)c1ccc2ccccc2c1	KB-V1 MDR tox 16µM, IL-1B inflam inh -61
Cn1c(NCc2ccccc2)nc2cc(-c3ccccc3)sc2c1=O	none (no result: SW480 rerep, MCF10A rereplic)
CN(CC(=O)Nc1ccc(Cl)c(C(F)(F)F)c1)C(=O)Cc1cccs1	IL-1B inflam inh inconclusive
Cc1cccc(Nc2cc(C)c3c(O)cccc3n2)c1C	KB-3-1 cytotox inconclusive, SW480 rerep 21µM, IL-1B inflam inh -101, MCF10A rereplic inconclusive
CCn1cc([N+](=O)[O-])c(C(=O)Nc2ccn(C34CC5CC(CC(C5)C3)C4)n2)n1	none
CCN(CC)c1nc(-c2ccccn2)nc(-c2ccccc2)c1C#N	KB-3-1 cytotox inconclusive, KB-V1 MDR tox 16µM, IL-1B inflam inh inconclusive
O=C(CSc1ccc(Cl)cc1)N1CCN(c2ccc([N+](=O)[O-])cc2Cl)CC1	KB-3-1 cytotox inconclusive, KB-V1 MDR tox 16µM, IL-1B inflam inh -62, MCF10A rereplic inconclusive
CCc1cc(C(=O)NC2CCCc3c2cnn3-c2ccc(F)cc2F)no1 (stereo not given)	KB-3-1 cytotox 15µM, KB-V1 MDR tox inconclusive (no result: SW480 rerep, MCF10A rereplic)
O=C(NCC(c1cccs1)N1CCOCC1)C1CCN(S(=O)(=O)c2cc(Cl)ccc2Cl)CC1 (stereo not given)	KB-V1 MDR tox 9.2µM
COC(=O)c1c(NC(C)=O)c2c3c(sc2n1Cc1cc(C)ccc1C)CCCC3	none (no result: SW480 rerep, IL-1B inflam inh, MCF10A rereplic)
Cc1cc(C)cc(OCC(=O)Nc2ccc(F)cc2)c1	IL-1B inflam inh -51.9, MCF10A rereplic inconclusive
CCCCCCCCCc1nc2sc3c(c2c(=O)n1NC(=O)c1ccccc1[N+](=O)[O-])CC(C)(C)OC3	KB-V1 MDR tox inconclusive, IL-1B inflam inh -74, MCF10A rereplic 2.9µM
CN(CCO)c1ccc(C=NNc2ccc([N+](=O)[O-])cc2S(=O)(=O)Nc2ccccc2C(=O)O)cc1	KB-3-1 cytotox inconclusive, SW480 rerep inconclusive, KB-V1 MDR tox inconclusive, MCF10A rereplic inconclusive
C=CCNC(=O)c1ccc2c(c1)N(CC)C(=O)c1ccccc1S2	none
COCC(=O)OC1CCn2c1nc1c2C(=O)C(C)=C(NC(C)=O)C1=O (stereo not given)	KB-3-1 cytotox inconclusive, SW480 rerep 1.46µM, MCF10A rereplic 9.2µM
